{"source": "paper PMC5540273", "about": "(PLoS ONE, 2017);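 note: kd values determined as follow-up on hits from a single-replicate KINOMEscan panel screen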"}
{"system": "T1, NIK", "T1 construct": "gene MAP3K14", "units": {"Kd": "µM"}}
{"smiles": "COC(=O)c1c(-c2ccccc2)c2cc(C)ccc2c(=O)n1Cc1ccccc1", "Kd": "> 10"}
{"smiles": "Nc1n[nH]c2nnc(-c3ccccc3)c(-c3ccccc3)c12", "note": "[GW554060]", "Kd": "> 10"}
{"smiles": "COc1cccc(C2=C(N(C)c3ccccc3)C(=O)NC2=O)c1", "note": "[SB-334865]", "Kd": "> 10"}
{"smiles": "Nc1ncnc2c1ncn2-c1ccc(Cl)cc1", "note": "[AH2635]", "Kd": "> 10"}
